Coupling enz: inhibits coupling enzyme system, counter-screen for aldolase hits; actives 0.67% (n = 290,000); activity change, negative = inhibition, % at 58.2 µM, hits read low; AID 2472; coupling enzyme system counterscreen, AmpLite Red fluorescence; in the data active = activity change below about -30%
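Coupling enzymes only (glyceraldehyde-3-phosphate) + compound, at 57.5 uM final, 10 min RT; add substrate/coupling/AmpLite Red mix, 20 min RT; fluorescence ex 525/em 598 nm. Actives flag coupling-system interference.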
Tau fluor counter: counter-screen for tau fibril formation inhibitors. tau K18 P301L Alexa594 fluorescence, heparin fibrillization. Potency, µM (doses to about 57.7 µM), without a hit: top-dose activity change, negative = decrease. actives 0.93% (n = 280,000). AID 1463; also: potency is read from the fitted curve at half-maximal effect; nearly all actives have a fitted effect of over 55% in size
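Human K18 P301L tau (15 uM unlabeled plus 0.24 uM Alexa 594-labeled, final) in 100 mM sodium acetate pH 7 was mixed with compound and 20 uM heparin and incubated 6 hr at 37 C.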
Sfp inh: inhibitors of Bacillus subtilis Sfp phosphopantetheinyl transferase. Q9F4F7. Biochemical Sfp PPTase activity, qHTS. Potency, µM, for inactives: largest response in the series, negative = inhibition, actives largely listed as inhibitors. actives 3.5% (n = 310,000);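 also: the enzyme is Sfp with the accession as filed and its product quenches rhodamine fluorescence; potency is read from the fitted curve at half-maximal effect; 0% = enzyme reaction without inhibitor and -100% = no enzyme wells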
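Sfp 15 nM + cpd, 15 min RT; start w/ rhodamine-CoA 5 uM, BHQ-2-YbbR 12.5 uM (final); 50 mM Hepes pH 7.6, 10 mM MgCl2, 0.01% NP-40, 0.01% BSA; read 525/598 nm at 0 and 30 min.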
Tau fibril FP: blocks human tau fibril formation measured by polarization; K18 P301L tau heparin fibrillization, Alexa594 FP, 6 h; Potency, µM (series often up to 57.7 µM), without a hit: top-dose activity, negative = inhibition, actives largely listed as inhibitors; actives 0.39% (n = 280,000); also: potency is read from the fitted curve at half-maximal effect; nearly all actives have a fitted effect of over 55% in size
Target sequence (P10636 561-689 P618L limits assumed): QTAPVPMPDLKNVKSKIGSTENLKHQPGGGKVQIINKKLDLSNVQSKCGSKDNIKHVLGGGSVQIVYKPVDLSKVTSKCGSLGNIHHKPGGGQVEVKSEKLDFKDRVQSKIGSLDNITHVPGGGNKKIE
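Heparin (20 uM) drove fibril formation of recombinant tau K18 P301L, 15 uM unlabeled with 0.24 uM Alexa 594 label, for 6 hr at 37 C in 100 mM sodium acetate pH 7. Fluorescence polarization (555/632 nm) read 1 hr after 30 uM ThT.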
Tau ThT inhib: inhibitors of human tau fibril formation, thioflavin T binding; P10636; recombinant tau K18 P301L (four-repeat tau fragment), heparin-induced fibrillization, ThT fluorescence; Potency, µM (titrated, usually from 57.4 µM), without a hit: at the top dose activity, negative = inhibition, hits mostly inhibitors; actives 2.1% (n = 270,000); AID 1460; also: potency is read from the fitted curve at half-maximal effect; nearly all actives have a fitted effect of over 55% in size
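Tau K18 P301L fragment (15 uM unlabeled plus 0.24 uM Alexa 594-labeled) in 100 mM sodium acetate pH 7 with compound, fibrillization induced by 20 uM heparin for 6 hr at 37 C. Thioflavin T (30 uM) added, fluorescence read after 1 hr (ex 450, em 510 nm).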
Starred values were filed as active, the others as inactive; ? = inconclusive; / = no result given; ! = a repeat was not active; [ ] = another dose, or the depositor's remark. Sampled rows, rich in hits. Any-hit rate of the full collection: about 5.2%. Unless noted, calls follow the shape of the dose curve; as a rule, active = well fitted curve in the direction sought with a large enough effect; inconclusive = small, poorly fitted or top-dose-only effect, or another doubt; inactive = no such curve, though single readings can be large; an effect the other way counts as inactive or inconclusive. Unless noted, % is scaled to controls: 0 for no effect and ±100 for the full control effect.

SMILES	Coupling enz	Tau fluor counter	Sfp inh	Tau fibril FP	Tau ThT inhib
O=C(NC1CCCCC1)c1cn(CCN2CCOCC2)c2cc(Cl)ccc2c1=O	1	/	3%	/	/
CCOc1ccc2cc(C#N)c(=O)oc2c1	-1	/	8%	/	/
CN1/C(=C\C=C\C2=[N+](C)c3ccc4ccccc4c3C2(C)C)C(C)(C)c2ccccc21	/	0.32µM*[fluorescent]	16µM*	?	1.4µM*
Cc1ccc2cc(C=C(C#N)C#N)c(Cl)nc2c1	0	-3%	56µM*	-9%	?
COc1ccc(CN2CCN(Cc3ccccc3F)CC2)cc1	2	/	79µM*	/	/
COC(=O)COc1cc(Cl)c(Cl)cc1Cl	1	-7%	-2%	-4%	-13%
O=C(CSc1ccccn1)Nc1cccc2ccccc12	-77*	-22%	13%	3%	?
Cc1ccc2c(c1)=NC(=O)/C(=C/c1c(O)[nH]c(=O)[nH]c1=O)C=2	2	3%	35µM*	1%	-11%
CC1(C)C(C(=O)N2CCN(c3ccc(Cl)cc3)CC2)C1(C)C	-1	/	-3%	/	/
O=C1c2ccccc2C(=O)N1SC1CCCCC1	0	-2%	10µM*	?	?
Nc1nc(O)c(-c2ccccc2)o1	/	/	-10%	/	/
O=C1C(Cc2cnc[nH]2)NC(=S)N1c1ccccc1 (centres undefined)	-2	/	50µM*	/	/
O=C(O)CCn1cc(C=C2C(=O)NC(=O)NC2=O)c(-c2cc3ccccc3oc2=O)n1	2	-10%	40µM*	-8%	?
COc1ccc(C2=NCC(=O)N(CC(=O)NCc3ccco3)c3sc4c(c32)CCCC4)cc1OC	1	-14%	50µM*	-9%	-24%
COc1ccc(CCNc2nc3c(c(=O)n(C)c(=O)n3C)n2Cc2ccc(F)cc2)cc1OC	/	?	/	15%	-11%
O=C(CNC(=O)c1ccc(Cl)cc1)Nc1ccc(Br)cc1C(=O)c1ccccc1	4	?	9%	-10%	-7%
NC(=NCc1ccc(Cl)cc1)SCCCc1cnc[nH]1	-2	-6%	-2%	-5%	-3%
Cn1c(=O)c2c(nc(N/N=C/c3c(O)n(C4CCCCC4)c(=S)[nH]c3=O)n2C)n(C)c1=O	2	?	71µM*	?	16µM*
CC(C)OCCCNC(=O)c1c(N)n(Cc2cccs2)c2nc3ccccc3nc12	-46*	?	?	?	?
CC1Oc2cc3c(-c4c(O)cc(O)c5c(O)c6c(cc45)OC(C)C(C)C6=O)c(O)cc(O)c3c(O)c2C(=O)C1C (centres undefined)	-18	13µM*[quencher]	15%	?	13µM*
Cc1ccc(OCCOc2cccc(C=C3C(=O)NC(=O)NC3=O)c2)c(C)c1	4	/	50µM*	/	/
Cc1cc(/C=C2\C(=O)NC(=O)N(c3ccc(Cl)cc3)C2=O)c(C)n1-c1sc2c(c1C#N)CCCC2	3	-14%	32µM*	-10%	?
C[C@H]1COC2=C1C(=O)C(=O)c1c2ccc2c1CCCC2(C)C	-23	-28%	-2%	?	13µM*
O=C1C=C2C=CC3C[C@@]2(O1)C1CCCCN31 (some centres undefined)	5	-18%	15%	-3%	?
CC(CNC(=O)c1ccc(CSc2nc3ccncc3n2Cc2ccc(F)cc2)cc1)c1ccccc1 (centres undefined)	/	?	/	8%	-10%
SMILES	Coupling enz	Tau fluor counter	Sfp inh	Tau fibril FP	Tau ThT inhib
CCc1ccc(-c2nc(CN3CCCC(C(=O)NCc4ccc(C)cc4)C3)c(C)o2)cc1 (centres undefined)	/	-9%	/	-3%	?
O=C(Oc1ccccc1)N1CCC2(CCCN(C(c3ccccc3)c3ccccc3)C2)CC1	0	/	-8%	/	/
O=c1c2ccccc2[se]n1-c1ccccc1	-2	?	0.79µM*	?	?
Cc1c(N=Nc2c(O)n(-c3ccc(Br)cc3)c(=O)[nH]c2=O)c(=O)n(-c2ccccc2)n1C	6	-16%	-28%	-7%	?
C=C(C)C1CCC(C)=CC1c1c(OC)cc(C)cc1OC (centres undefined)	-3	/	1%	/	/
COc1ccc(C(CNC(=O)Cc2ccc(Cl)c(Cl)c2)N2CCCCC2)cc1 (centres undefined)	/	/	4%	/	/
Cc1ccc(F)cc1NC(=O)c1ccc(Cn2nc(N3CCN(c4ccccc4)CC3)ccc2=O)o1	/	-22%	/	8%	?
O=C1NC(=O)C(=Cc2cccc(OCCOc3ccccc3)c2)C(=O)N1	5	/	45µM*	/	/
C=CCN1C(=O)NC(=O)/C(=C/C=C/c2ccccc2)C1=O	2	-20%	28µM*	?	28µM*
NNc1n[nH]c(=S)n1N	-62*	?	2.8µM*	?	/
Cn1cc(/C=C2\C(=O)NC(=O)N(c3ccccc3)C2=O)c2ccccc21	0	/	-15%	/	/
COc1ccc(Cc2c(O)[nH]c(=S)[nH]c2=O)cc1	-3	/	56µM*	/	/
O=C1C(Cl)=C(N2CCCCCC2)C(=O)N1c1ccccc1	8	?	1%	?	25µM*
C=C1C(=O)O[C@@H]2C[C@@H](C)[C@@H]3C=CC(=O)[C@@]3(C)[C@@H](OC(=O)CC(=O)O[C@H]3[C@@H]4C(=C)C(=O)O[C@@H]4C[C@@H](C)[C@@H]4C=CC(=O)[C@]43C)[C@H]12	1	-18%	22µM*	8.9µM*	2.8µM*
Cc1cc(/C=C2\C(=O)NC(=O)N(Cc3ccccc3Cl)C2=O)c(C)n1-c1ccc(C(=O)O)cc1	-1	-16%	-15%	?	?
O=c1[nH]c(=O)n(Cc2ccco2)c(O)c1C=NCc1cccs1	3	-2%	50µM*	-8%	-4%
COCCCNC(=O)c1c(NC(=O)c2ccco2)n(Cc2ccccc2)c2nc3ccccc3nc12	-13	?	-10%	?	?
COc1ccc(CCNc2nccn(-c3ccc(C)c(C)c3)c2=O)cc1OC	/	-14%	/	0%	?
CCOC(=O)CC(NC(=O)C(Cc1ccc(N(CCCl)CCCl)cc1)NC(C)=O)C(=O)OCC (centres undefined)	-2	-6%	79µM*	-11%[2.34 µM]	-17%
CN(C)c1ccc(/C=C2/C(=O)NC(=O)N(CCc3ccc(F)cc3)C2=O)cc1	1	1%	-23%	-10%	?

Screens deposited in PubChem by National Center for Advancing Translational Sciences (NCATS).
